Structures are written as SMILES. Screen size: about 69,000 compounds; about 8,600 (12%) showed an effect of 50% or more. The sample holds strong results, similar compounds and a random draw of the others, so the mix is not that of the screen.

These results are taken from ChEMBL document CHEMBL4513216, “Probing the Open Global Health Chemical Diversity Library for Multistage-Active Starting Points for Next-Generation Antimalarials” (ACS Infect Dis, 2020).

The assay relates to Plasmodium berghei. In words: Screen against P. berghei liver stage (PbLuc), transformed with Luciferase, at 10uM. Format: functional, HepG2. As to conditions: tested at 10 uM.
For `N#CCCN(CC1CCCO1)C(=O)c1ccc2nonc2c1` (centres undefined), the INHIBITION was determined as 2.59%.
Regarding `Cc1ccc(CN2CCC3(CC2)CCN(Cc2ccoc2)CC3)cc1`, the INHIBITION was determined as -34.6%.
To `CN(Cc1cc(=O)c(O)co1)C1CCN(c2ccc(F)cc2)CC1` belongs 53.5%; to `Fc1cccnc1Oc1cc(F)c(CN2CCCC2)c(Cl)c1`, 60.9%.
In the case of `c1cc2c(cc1C1(CNC3=NCCN3)CCCC1)OCCO2` it was 27.6%; in that of `CCNC(=O)[C@@H]1CCCN1C1(C(=O)NC)CCCCC1`, 10.5%; in that of `Cc1cc(C(=O)N2CCN(c3ccncc3Cl)CC2)n(C)n1`, 10.3%.
To `O=c1cc(N2CCCC2)cnn1CC(F)F` belongs 73.2%; to `Cc1nc(N2CCOCC2)nc2c1CN(C(=O)C(C)C)CC2`, 5.04%.
Turning to `CC(NC(=O)NCc1cccnc1N(C)C)c1cccs1` (centres undefined), the INHIBITION amounted to 37.9%.
As for `c1cncc(CN2Cc3nccn3CC(Cn3cncn3)C2)c1` (centres undefined), the INHIBITION is recorded as 5.41%.
`CCOCC1c2c(ncn2C)CCN1C(=O)c1cscn1` (centres undefined): the INHIBITION came to 60.2%.
In the case of `O=C(NCc1cncc2c1CCN(Cc1ccc(F)cc1)C2)C1CC1` it was -14.4%; in that of `CC(=O)Nc1ncc(S(=O)(=O)Nc2cccc(O)c2)s1`, 13.5%.
To `COCc1cncc2c1CCN(C(=O)c1ccc(C#N)cc1)C2` belongs 5.89%; to `N#Cc1ccc(N2CCCC2Cn2cccn2)nc1` (centres undefined), -155%; to `CSc1cc2c(cc1NC(=O)NCc1ccncc1)OCCO2`, 8.4%.
For `COc1ccc([C@@H]2CN(Cc3ccncc3)C[C@H]2c2cc[nH]n2)cc1`, the INHIBITION is listed as 39.3%.
`CSCc1cc(F)ccc1CNC(=O)N1CCCC(CO)C1` (centres undefined): the INHIBITION is recorded as 78.3%.
In the case of `CCOC(=O)N1CCC(OC)c2ccccc2N(CC(=O)NC)C(=O)C1` (centres undefined) it was 42.7%.
In the case of `O=C(NCCc1nncn1C1CC1)c1cnn(Cc2ccccc2)c1` it was 4.13%; in that of `Cc1cc(N2CCN(C(=O)c3cc(Cl)c[nH]3)CC2)nc(C(C)C)n1`, 24.6%; in that of `CCC(=O)N1CCN(Cc2cnc(C)nc2)[C@H]2CS(=O)(=O)C[C@H]21`, 53.1%.
To `CC(C)c1noc(-c2ccc(NC(=O)NCC(O)C(C)C)cc2)n1` (centres undefined) belongs -132%.
Regarding `CC(C)(CN1CCCC1)CN1CCC(Cn2cc(C3CC3)nn2)CC1`, the INHIBITION is recorded as 41.2%.
In the case of `c1ccc(Cc2noc(-c3ccc(NCC4CCCCO4)nc3)n2)cc1` (centres undefined) it was 26%; in that of `CNC(=O)CCc1cccc(C2CCCN(c3cc(C)ncn3)C2)n1` (centres undefined), 44.8%.
In the case of `CC(=O)NCc1ccc(C(=O)N2CCCC2c2c(C)nn(C)c2C)o1` (centres undefined) it was -55.4%; in that of `CC(NCCNS(=O)(=O)c1cccc(Cl)c1)C1CCOCC1` (centres undefined), 67.1%; in that of `O=C1CC2(CCN(CCO)C2)CN1c1cccc(F)c1` (centres undefined), -9.02%.
On to `CC(C)C(=O)N1CCC2(COCc3cnc(-c4cccnc4)nc32)C1` (centres undefined), for which the INHIBITION stood at 17.7%.
For `Brc1ccc(CNCc2nnc3n2CCCCC3)s1`, the INHIBITION amounted to 21.8%.
Turning to `O=C(NC1CCCN(Cc2c(F)cccc2F)C1)c1cc[nH]n1` (centres undefined), the INHIBITION was 32.2%.
In the case of `CNC(=O)[C@H]1CO[C@H]2CCN(c3ncc(F)cn3)C[C@H]2C1` it was 3.58%.
For the compound `N#CCCN(CC1CC1)Cn1cc(Cl)cn1`, the INHIBITION amounted to 13.3%.
In the case of `COC(=O)CC(C)(C)CC(=O)N1CCC(C(F)(F)F)CC1` it was 24.6%.
In the case of `CCNC(=O)C1CN(Cc2c(-c3cc(C)on3)nn(C)c2Cl)CCO1` (centres undefined) it was 43%; in that of `COc1cc(CCC(=O)NC2CCN(C)CC2)ccc1OCC(F)(F)F`, -14.7%.
To `COc1c(CNCc2ccc(N3CCCC3)nc2)c(C(C)C)nn1C` belongs 7.95%; to `O=C(c1scc2c1OCCO2)N1CCOC(Cc2cccc(F)c2)C1` (centres undefined), -22%; to `CNc1cc(C2CCCN(Cc3ccccc3OCC(=O)O)C2)ccn1` (centres undefined), 18.3%.
Regarding `CC(=O)NCc1nnc2n1CCN(c1ncnc3c1CCC3)CC2`, the INHIBITION was 56.1%.
To `CCn1nc(CNC(=O)C2CCCN(C(=O)COC)C2)c2ccccc21` (centres undefined) belongs 10.5%.
With `Nc1nc(N)c2c(n1)OC1(CCN(C(=O)CC3CCCCN3)CC1)C2` (centres undefined), the INHIBITION turned out to be 26.95%.
For `CN(C)C(=O)CN1CCc2ncnc(N(C)C)c2CC1`, the INHIBITION was found to be 3.17%.
In the case of `CC(C)(C)c1n[nH]cc1CNC1CCC(O)CC1` (centres undefined) it was 5.87%; in that of `Cc1cccc(CN2C(=O)CCC23CCN(c2ncc(F)cn2)CC3)n1`, -26.8%.
In the case of `C=C(C)CN1CCN(Cc2nccn2C)C(C)C1` (centres undefined), the INHIBITION is 42.45%.
To `CCc1n[nH]c(C2CN(C(=O)c3cc(C(N)=O)cs3)CCO2)n1` (centres undefined) belongs -15.5%; to `CC(=O)NC1CCN(C(=O)Nc2cccc(C(F)(F)F)c2)CC1`, 27.9%; to `O=C(C1CCCO1)N1CCc2onc(-c3ccc(Cl)cc3)c2C1` (centres undefined), 59.1%.
For `Cc1cc(C(F)(F)F)nc(CNC(=O)CCC2CCCCN2C)n1` (centres undefined), the INHIBITION was found to be 38.7%.
In the case of `COc1cccc(CC2CN(C3CCC3)CCO2)c1` (centres undefined) it was 25.8%.
Consider `CCn1ncc2c1CCCC2NCc1cscn1` (centres undefined), for which the INHIBITION is 35.4%.
In the case of `Cc1ccccc1C(CNc1ncnc2c1CCNCC2)N(C)C` (centres undefined) it was -59.8%; in that of `Cc1nc(C)n(CC2CN(CCOc3cccc(C#N)c3)CCO2)n1` (centres undefined), -5.07%; in that of `OC(CNCc1nnc2ccccn12)c1ccc2c(c1)OCCCO2` (centres undefined), 17%.
As for `COc1ncccc1CN1C[C@@H]2CN(c3ncccn3)C[C@@H]2C1`, the INHIBITION was 47.4%.
In the case of `CC(Cc1cn(CCc2n[nH]c(=O)[nH]2)nn1)c1ccccc1` (centres undefined) it was 18.5%; in that of `COc1c(C)cnc(CNCC(C)C)c1C`, 11.95%; in that of `Cn1ccc(CN2CCCC23CCN(Cc2cccc(F)c2)CC3)n1`, 56.6%.
Regarding `CN(C)C(=O)CN1CCC2(CCCN(Cc3ccoc3)C2)C1=O` (centres undefined), the INHIBITION amounted to 53.9%.
For `COc1ncccc1CN1Cc2nccn2CC(CN2CCCC2)C1` (centres undefined), the INHIBITION came out at 72%.
With `Cc1cc(-c2ccc(=O)n(C3CCN(C(=O)C4CC4)CC3)n2)c(C)o1`, the INHIBITION is 23%.
As to `Cc1ccc(C(=O)NCC(O)c2ccc(Cl)s2)c(=O)[nH]1` (centres undefined), the INHIBITION amounted to 37.2%.
In the case of `Cc1ccccc1C(C(=O)N(C)CCc1cn[nH]c1)N(C)C` (centres undefined) it was 54.4%; in that of `COC[C@H]1CCC[C@]12CN(C(=O)NCc1ccccc1)CCO2`, -1.58%.
Regarding `COc1c(F)cc(-c2cccc3c2OC(CN)C3)cc1F` (centres undefined), the INHIBITION amounted to 27.6%.
In the case of `O=C(NCCNC(=O)c1scnc1Cl)c1ccccc1` it was 30.3%.
To `c1cnc(Nc2cncc(C3CCCN(c4cnccn4)C3)n2)nc1` (centres undefined) belongs -6.3%.
`COCCN1CCC(CN(CC2CCCO2)C(=O)C2CCOCC2)CC1` (centres undefined): the INHIBITION stood at 29.9%.
To `Cc1c(F)cc(C(=O)O)cc1S(=O)(=O)Nc1ccccc1` belongs 20.265%; to `O=C(CCC1CCCC1)NCc1nnc2ccccn12`, 76.4%.
For `O=c1oc(-c2cccs2)nn1CC(O)c1ccccc1F` (centres undefined), the INHIBITION stood at 35.4%.
Consider `CN(Cc1ccc(-n2cccn2)cc1)CC1CCCN1c1cccnn1` (centres undefined), for which the INHIBITION is recorded as 9.64%.
To `Nc1nc(O)cc(N2CCC(c3cc(Cc4ccccc4)n[nH]3)CC2)n1` belongs 47%.
In the case of `O=C1NCCCN1Cc1nc(-c2ccc(N3CCCCC3)cc2)no1` it was 26.4%; in that of `CC(C)Nc1ncnc2c1CCN(C(=O)[C@H]1CCCO1)CC2`, -12.2%; in that of `Cc1ccc(N2CC(c3nccc(C)n3)C2)nn1`, 19.64%.
To `CC(=O)N1C[C@@H](c2ccsc2)[C@@H]2CN(Cc3cccc(Cl)c3)CC[C@@H]21` belongs 65.5%; to `Cc1ccc(CN(C)C(=O)CCn2c(=O)n(C)c3ccccc32)o1`, 49.7%.
As for `CC(C)c1noc(CCC(=O)NC(C)c2nnc3n2CCCCC3)n1` (centres undefined), the INHIBITION turned out to be 11.8%.
In the case of `COC1(CNC(=O)c2ccsc2)CCSC1` (centres undefined) it was 5.91%; in that of `O=c1cc2c(nn1CN1CCN(c3ccccc3)CC1)CCC2`, 16.6%.
To `O=C(CCCn1nnc(-c2ccc(F)cc2)n1)N1CCOCC(CO)C1` (centres undefined) belongs 52%; to `Cc1ccc(NC2CCN(C(=O)COc3ccccc3)CC2)nn1`, -29.7%; to `CC(c1ccon1)N(C)Cc1cc(O)c2cc(F)ccc2n1` (centres undefined), 36%.
In the case of `Cc1sc2nc(C(F)(F)F)nc(N3CCCN(C)CC3)c2c1C` it was 53.9%; in that of `CC(=O)N1N=C(COc2ccc(Cl)cc2)OC1c1ccccc1` (centres undefined), 68.9%; in that of `CC(NC(=O)NCc1ccccn1)c1ccc2c(c1)CCC(=O)N2` (centres undefined), -75.2%.
With `COc1ccc(C(=O)NCCN(C)C)c(I)c1`, the INHIBITION came out at -0.217%.
`CCOc1c(Br)cc(C2c3c(n[nH]c3C)N=C3COC(=O)C32)cc1OC` (centres undefined): the INHIBITION is given as 72.4%.
To `CCc1nnc(CN(CC)C(=O)C2CC(=O)N(CC)C2)o1` (centres undefined) belongs 39.1%.
`CC(C)(C)C(=O)NC(c1nccs1)C1CCN(CC2CCCCC2)CC1` (centres undefined): the INHIBITION is 41.5%.
In the case of `c1ccc(OCCNC2CCCN(Cc3noc(C4CC4)n3)C2)cc1` (centres undefined) it was -52.5%; in that of `O=C(CN1CCC(Nc2ncccn2)CC1)Nc1ccccc1`, 66.1%; in that of `O=c1[nH]nc2c(S(=O)(=O)N3CCN(c4ccc(F)cc4)CC3)cccn12`, 39.5%.
As to `CC(=O)Nc1nc(C2CCN(CC(N)=O)CC2)cs1`, the INHIBITION is 63.7%.
As to `Cc1cc(C)n(Cc2cc(C(=O)N3CCCC3c3ccccn3)n[nH]2)n1` (centres undefined), the INHIBITION is reported as 39.7%.
To `Cn1cc(Br)c(=O)c(NS(=O)(=O)c2ccc(Cl)cc2)c1` belongs -4.68%.
Turning to `CSc1[nH]c(=O)c(C(=O)N2CCCC2c2cccs2)cc1C#N` (centres undefined), the INHIBITION is recorded as 53.3%.
As to `COCCN1C(=O)[C@@H]2CC[C@H]1CN(Cc1nnc(-c3ccccc3)o1)C2`, the INHIBITION is reported as -24.5%.
As for `COC(=O)c1ccoc1COC(=O)CCc1ccc(OC)c(OC)c1`, the INHIBITION was determined as -1.58%.
Take `O=C(c1cccnc1)N1CC[C@H](OCC2CC2)[C@@H]1Cc1cccnc1`: the INHIBITION is on record as 34.8%.
To `O=C(NCCc1cccs1)[C@H]1CO[C@H]2CCN(C3CCC3)C[C@H]2C1` belongs 62%; to `CCn1c(C2CCN(C(=O)CCc3cc(Cl)no3)CC2)nn(C)c1=O`, 0%; to `Cc1nc(-c2ccco2)ccc1C(=O)NCC(=O)N1CCCCC1`, -5.65%.
As for `O=C(c1cn(CC(=O)N2CCCC2)c2ccccc12)C1CC1`, the INHIBITION was 71.7%.
To `c1cc(-c2cnccn2)cc(-c2ccn(CCCN3CCCCC3)n2)c1` belongs 26.9%.
